Measured values as given in ChEMBL document CHEMBL3988442, “University of Dundee, Small-Polar-MMV Screening Library” (2021).
For some of these results: Potency and affinity values are given separately.

What was measured:
Design in all cases: scale not given: direction of the effect not stated beside the values
[1] = biological target: Protein translocase subunit SecA (Escherichia coli (strain K12)) (UniProt P10408); test: Assay to Identify E. coli SecA ATPase Inhibitors; assay type: functional; conditions: 30 µM
Protein translocase subunit SecA (Escherichia coli (strain K12)), sequence (P10408 whole entry): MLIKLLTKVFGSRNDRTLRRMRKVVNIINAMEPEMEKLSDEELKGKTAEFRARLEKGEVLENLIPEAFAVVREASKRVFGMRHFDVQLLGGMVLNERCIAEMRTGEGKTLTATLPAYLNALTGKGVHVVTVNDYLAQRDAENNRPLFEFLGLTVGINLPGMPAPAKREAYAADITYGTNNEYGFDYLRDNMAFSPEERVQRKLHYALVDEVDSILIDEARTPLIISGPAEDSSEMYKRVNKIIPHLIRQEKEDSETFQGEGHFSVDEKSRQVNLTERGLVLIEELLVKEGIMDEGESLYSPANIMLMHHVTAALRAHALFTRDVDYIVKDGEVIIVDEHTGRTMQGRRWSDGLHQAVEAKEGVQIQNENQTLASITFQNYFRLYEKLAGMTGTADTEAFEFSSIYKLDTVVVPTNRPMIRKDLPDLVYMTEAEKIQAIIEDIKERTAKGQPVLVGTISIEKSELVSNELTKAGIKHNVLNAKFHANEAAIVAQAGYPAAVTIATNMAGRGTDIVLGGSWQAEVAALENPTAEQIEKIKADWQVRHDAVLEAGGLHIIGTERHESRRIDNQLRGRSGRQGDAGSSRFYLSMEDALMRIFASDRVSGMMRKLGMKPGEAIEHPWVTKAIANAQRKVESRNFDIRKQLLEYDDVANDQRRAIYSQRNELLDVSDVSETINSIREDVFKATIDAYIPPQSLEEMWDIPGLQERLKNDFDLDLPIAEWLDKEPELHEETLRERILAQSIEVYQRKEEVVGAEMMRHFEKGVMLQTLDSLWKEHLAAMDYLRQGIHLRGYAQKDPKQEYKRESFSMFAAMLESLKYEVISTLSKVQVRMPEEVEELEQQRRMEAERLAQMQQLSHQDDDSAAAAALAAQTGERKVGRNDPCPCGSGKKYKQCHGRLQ

[2] = biological target: T1, Ubiquitin-activating enzyme e1, putative (Leishmania donovani (strain BPK282A1)) (UniProt E9BSI1); test: Leishmania donovani Ubiquitin Activating Enzyme (LdE1); assay type: functional; conditions: 30 µM
T1 sequence (whole entry): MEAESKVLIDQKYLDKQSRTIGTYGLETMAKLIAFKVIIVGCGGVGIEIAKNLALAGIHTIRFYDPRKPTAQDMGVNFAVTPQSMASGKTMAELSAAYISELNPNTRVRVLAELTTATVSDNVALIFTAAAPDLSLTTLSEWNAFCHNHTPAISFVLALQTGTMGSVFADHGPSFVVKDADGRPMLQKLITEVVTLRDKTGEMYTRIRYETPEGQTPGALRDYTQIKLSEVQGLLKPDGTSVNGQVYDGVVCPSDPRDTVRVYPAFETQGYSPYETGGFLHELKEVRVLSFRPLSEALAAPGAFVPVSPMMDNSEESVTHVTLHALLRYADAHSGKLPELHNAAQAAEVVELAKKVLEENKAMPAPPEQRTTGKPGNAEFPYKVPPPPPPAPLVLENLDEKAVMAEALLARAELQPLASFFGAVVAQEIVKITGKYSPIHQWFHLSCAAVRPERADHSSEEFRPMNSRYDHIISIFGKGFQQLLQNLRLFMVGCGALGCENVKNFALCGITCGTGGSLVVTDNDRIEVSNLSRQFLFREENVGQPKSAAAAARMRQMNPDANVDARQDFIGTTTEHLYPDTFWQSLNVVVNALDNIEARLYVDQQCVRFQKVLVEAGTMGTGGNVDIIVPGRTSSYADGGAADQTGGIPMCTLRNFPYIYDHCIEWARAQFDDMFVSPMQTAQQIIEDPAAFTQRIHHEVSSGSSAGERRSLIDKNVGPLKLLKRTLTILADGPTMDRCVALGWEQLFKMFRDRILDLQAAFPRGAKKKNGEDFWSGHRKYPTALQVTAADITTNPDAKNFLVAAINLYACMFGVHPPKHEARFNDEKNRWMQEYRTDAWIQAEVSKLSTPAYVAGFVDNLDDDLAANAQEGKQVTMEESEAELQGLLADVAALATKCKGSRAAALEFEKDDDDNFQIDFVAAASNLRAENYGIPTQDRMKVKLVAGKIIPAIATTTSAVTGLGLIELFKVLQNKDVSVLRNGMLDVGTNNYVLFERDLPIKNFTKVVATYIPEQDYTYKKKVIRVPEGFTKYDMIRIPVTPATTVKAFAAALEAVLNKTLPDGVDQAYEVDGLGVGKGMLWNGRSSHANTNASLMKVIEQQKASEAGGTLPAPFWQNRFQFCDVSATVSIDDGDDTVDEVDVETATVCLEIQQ

[3] = biological target: AMP-activated protein kinase, AMPK (Homo sapiens) (UniProt P54646+O43741+P54619+Q9UGJ0+Q9Y478+Q13131+Q9UGI9); test: AMP-dependent Kinase enzyme assay. An in vitro enzyme assay that detects ADP turnover that is directly proportional to AMPK activity. This uses naive AMPK that is activated during the assay with MK-8722; assay type: functional; conditions: 30 µM
[4] = biological target: Sialic acid-binding Ig-like lectin 9 (Homo sapiens) (UniProt Q9Y336); test: Hs-Siglec9 ALPHAscreen SOP 20170721; conditions: 10 µM
Sialic acid-binding Ig-like lectin 9 (Homo sapiens), sequence (Q9Y336 whole entry): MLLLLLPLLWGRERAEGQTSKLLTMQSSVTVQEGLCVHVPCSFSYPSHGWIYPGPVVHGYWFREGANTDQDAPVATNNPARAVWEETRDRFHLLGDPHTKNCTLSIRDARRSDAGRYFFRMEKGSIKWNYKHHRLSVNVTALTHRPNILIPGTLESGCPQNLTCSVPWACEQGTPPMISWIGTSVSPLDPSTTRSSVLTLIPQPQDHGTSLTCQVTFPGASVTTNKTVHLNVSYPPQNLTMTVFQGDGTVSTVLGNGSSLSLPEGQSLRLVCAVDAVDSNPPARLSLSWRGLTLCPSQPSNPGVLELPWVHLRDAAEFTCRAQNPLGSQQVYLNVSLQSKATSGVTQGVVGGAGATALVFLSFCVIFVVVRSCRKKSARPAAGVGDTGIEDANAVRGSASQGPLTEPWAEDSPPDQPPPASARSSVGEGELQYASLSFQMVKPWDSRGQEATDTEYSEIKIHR

Trypanosoma cruzi = test: Trypanosoma cruzi phosphomannomutase and mannose-1-phosphate guanylyltransferase assay; assay type: functional; conditions: 10 µM
[5] = biological target: T2, Arginase-2, mitochondrial (Homo sapiens) (UniProt P78540); test: in vitro enzyme assay to detect the production of urea directly proportional to the activity of Arginase II; assay type: functional; conditions: 33.3 µM; further: in the data most compounds retested in dose-response had high values
T2 sequence (whole entry): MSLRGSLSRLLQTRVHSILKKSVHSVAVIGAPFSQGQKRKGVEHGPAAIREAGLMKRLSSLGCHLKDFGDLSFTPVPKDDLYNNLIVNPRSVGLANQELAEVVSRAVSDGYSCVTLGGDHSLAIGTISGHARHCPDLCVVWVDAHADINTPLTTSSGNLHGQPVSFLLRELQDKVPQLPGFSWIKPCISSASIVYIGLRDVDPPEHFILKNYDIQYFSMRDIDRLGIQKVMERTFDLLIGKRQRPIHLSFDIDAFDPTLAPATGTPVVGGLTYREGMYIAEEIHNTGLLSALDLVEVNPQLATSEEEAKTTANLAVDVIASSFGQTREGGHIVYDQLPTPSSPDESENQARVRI

[6] = biological target: T3, Proteasome subunit beta (Trypanosoma cruzi) (UniProt O96673); test: Trypanosoma cruzi proteasome chymotrypsin-like activity (TcProtChymo) assay.; further: in the data most compounds retested in dose-response had high values; assay type: functional; conditions: 9.37 µM
T3 sequence (whole entry): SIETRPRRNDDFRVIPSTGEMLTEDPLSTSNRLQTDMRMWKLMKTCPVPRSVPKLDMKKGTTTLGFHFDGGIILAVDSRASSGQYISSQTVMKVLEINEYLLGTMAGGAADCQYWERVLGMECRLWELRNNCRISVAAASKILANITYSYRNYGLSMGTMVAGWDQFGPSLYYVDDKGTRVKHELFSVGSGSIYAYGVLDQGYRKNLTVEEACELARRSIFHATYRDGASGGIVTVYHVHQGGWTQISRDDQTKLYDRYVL

Homo sapiens = species: Homo sapiens; test: To identify inhibition of the IFN signalling (Jak-Stat) pathway via expression of an eGFP reporter gene under the control of an IFN-stimulated response element (ISRE) containing MxA promoter.; assay type: functional; conditions: 30 µM
[7] = biological target: T4, Tyrosyl-tRNA synthetase, putative (Trypanosoma cruzi (strain CL Brener)) (UniProt Q4DSP6); test: Trypanosoma cruzi tyrosyl tRNA synthetase (TcYRS) _High Tyrosine SOP; assay type: functional; conditions: 30 µM; further: in the data most compounds retested in dose-response had high values
T4 sequence (whole entry): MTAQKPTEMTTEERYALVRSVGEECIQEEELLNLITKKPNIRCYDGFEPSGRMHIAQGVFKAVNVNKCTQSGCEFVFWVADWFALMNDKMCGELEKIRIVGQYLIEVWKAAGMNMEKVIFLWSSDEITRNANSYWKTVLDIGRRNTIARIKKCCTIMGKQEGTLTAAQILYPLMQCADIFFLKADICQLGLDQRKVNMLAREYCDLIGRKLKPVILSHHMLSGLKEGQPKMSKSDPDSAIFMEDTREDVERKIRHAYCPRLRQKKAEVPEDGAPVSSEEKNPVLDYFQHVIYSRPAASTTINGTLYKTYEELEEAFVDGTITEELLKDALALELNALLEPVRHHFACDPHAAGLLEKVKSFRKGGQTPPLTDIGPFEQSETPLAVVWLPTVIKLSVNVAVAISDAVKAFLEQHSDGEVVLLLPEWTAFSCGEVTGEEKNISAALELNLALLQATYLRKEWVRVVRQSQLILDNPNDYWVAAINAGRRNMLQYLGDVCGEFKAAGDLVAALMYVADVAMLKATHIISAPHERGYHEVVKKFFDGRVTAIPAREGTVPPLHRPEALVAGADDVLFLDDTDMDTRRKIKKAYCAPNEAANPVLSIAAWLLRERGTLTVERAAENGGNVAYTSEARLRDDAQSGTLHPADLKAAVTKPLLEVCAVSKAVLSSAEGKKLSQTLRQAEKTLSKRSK

[8] = biological target: T4, Tyrosyl-tRNA synthetase, putative (Trypanosoma cruzi (strain CL Brener)); test: Trypanosoma cruzi tyrosyl tRNA synthetase (TcYRS) SOP; assay type: functional; conditions: 30 µM
[9] = biological target: Chromo domain-containing protein 1 (Saccharomyces cerevisiae (strain ATCC 204508 / S288c) (Baker's yeast)) (UniProt P32657); test: ScCHD-1 Enzyme Inhibition Assay; assay type: functional; conditions: 30 µM; further: in the data most compounds retested in dose-response had high values
Chromo domain-containing protein 1 (Saccharomyces cerevisiae (strain ATCC 204508 / S288c) (Baker's yeast)), sequence (P32657 whole entry, the tested form may be a part): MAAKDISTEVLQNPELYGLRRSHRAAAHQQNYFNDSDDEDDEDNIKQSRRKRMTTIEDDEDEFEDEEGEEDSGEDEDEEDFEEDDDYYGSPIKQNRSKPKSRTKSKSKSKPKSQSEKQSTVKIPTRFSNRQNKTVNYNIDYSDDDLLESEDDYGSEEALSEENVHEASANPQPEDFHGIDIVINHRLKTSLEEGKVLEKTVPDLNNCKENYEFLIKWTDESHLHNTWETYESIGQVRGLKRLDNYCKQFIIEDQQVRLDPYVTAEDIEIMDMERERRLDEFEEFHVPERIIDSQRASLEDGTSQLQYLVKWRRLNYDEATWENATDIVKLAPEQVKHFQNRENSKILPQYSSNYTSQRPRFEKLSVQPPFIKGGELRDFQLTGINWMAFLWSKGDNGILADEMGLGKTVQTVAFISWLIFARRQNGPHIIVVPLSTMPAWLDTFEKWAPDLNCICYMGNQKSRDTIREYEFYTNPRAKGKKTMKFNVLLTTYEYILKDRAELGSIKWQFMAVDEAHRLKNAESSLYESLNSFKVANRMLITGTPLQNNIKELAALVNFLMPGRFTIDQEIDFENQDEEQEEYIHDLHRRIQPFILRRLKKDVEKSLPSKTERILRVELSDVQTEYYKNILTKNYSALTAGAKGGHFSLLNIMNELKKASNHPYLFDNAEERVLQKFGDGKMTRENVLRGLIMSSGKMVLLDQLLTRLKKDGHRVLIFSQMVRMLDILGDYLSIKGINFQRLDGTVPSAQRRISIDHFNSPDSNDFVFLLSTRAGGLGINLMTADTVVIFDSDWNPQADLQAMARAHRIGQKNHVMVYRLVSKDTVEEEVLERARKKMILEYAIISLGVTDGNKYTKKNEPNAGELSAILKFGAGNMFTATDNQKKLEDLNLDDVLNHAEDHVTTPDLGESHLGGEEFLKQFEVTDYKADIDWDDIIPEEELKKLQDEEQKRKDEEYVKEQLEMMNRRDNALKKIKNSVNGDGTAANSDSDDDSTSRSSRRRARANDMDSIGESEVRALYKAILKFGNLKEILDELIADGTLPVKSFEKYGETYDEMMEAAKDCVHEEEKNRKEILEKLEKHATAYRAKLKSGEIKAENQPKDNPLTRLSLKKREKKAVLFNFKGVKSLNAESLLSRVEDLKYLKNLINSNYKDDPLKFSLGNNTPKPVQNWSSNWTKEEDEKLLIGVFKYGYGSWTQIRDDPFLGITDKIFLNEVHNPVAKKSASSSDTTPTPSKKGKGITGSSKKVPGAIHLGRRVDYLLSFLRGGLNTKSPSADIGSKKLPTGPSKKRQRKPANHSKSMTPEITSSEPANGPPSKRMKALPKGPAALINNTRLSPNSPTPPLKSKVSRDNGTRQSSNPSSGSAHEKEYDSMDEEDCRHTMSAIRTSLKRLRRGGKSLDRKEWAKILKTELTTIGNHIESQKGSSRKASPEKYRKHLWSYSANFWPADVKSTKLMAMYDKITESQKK

Compound | Percent Effect [1] [%] | Percent Effect [2] [%] | Percent Effect [3] [%] | Percent Effect [4] [%] | Percent Effect (Trypanosoma cruzi) [%] | Percent Effect [5] [%] | Percent Effect [6] [%] | Percent Effect (Homo sapiens) [%] | Percent Effect [7] [%] | Percent Effect [8] [%] | Percent Effect [9] [%]
O=C1CCc2cc(C(=O)NCc3ccc(-n4cncn4)nc3)ccc2N1 | -8 | 8.11 | -0.201 | 4.21 | -5.19 | 0.802 | -4.68 | 10.4 | 4.43 | 1.24 | 23.8
Cc1cc(CN2CCN(C(=O)C(C)C)[C@@H]3CS(=O)(=O)C[C@@H]32)ccc1F | -4.05 | 6.94 | -6.22 | -3.08 | -0.486 | 5.3 | 14.7 | -3.72 | 7.37 | 12.8 | -2.86
N#Cc1ccc(C(=O)N2CC[C@H]3[C@@H]2CCC(=O)N3c2ccccc2)cc1 | 1.09 | 0 | 6.69 | -7.59 | -7.68 | 4.89 | 6.08 | 0.115 | 4.25 | 11.5 | -4.7
O=C1CC2(CCN(S(=O)(=O)C3CC3)C2)CN1c1cncnc1 (configuration not stated) | 1.95 | 16 | -1.36 | -1.59 | 1.54 | -50.7 | 9.74 | 5.32 | 6.25 | 27.5 | -4.67
CN(Cc1nc(-c2ccco2)no1)C1CCCN(c2cccnn2)C1 (configuration not stated) | -1.52 | 20.2 | -5.85 | -5.93 | 2.17 | 1.14 | 16.1 | 11.9 | 6.4 | 21.5 | -10.1
O=C(O)[C@@H]1CN(C(=O)c2ccc3[nH]nnc3c2)C[C@H]1c1cccc(F)c1 | -4.68 | 11 | -5.72 | 8.16 | 6.94 | -3.99 | 12.6 | 3.52 | 4.17 | 8.64 | -2.47
CC(C)(C)n1cc(C(=O)N2CCCN(Cc3cccs3)CC2)cn1 | -1.01 | 5.26 | 3.41 | 2.97 | -3.57 | 3.45 | 9.19 | 14.5 | 1.47 | 9.76 | -2.3
O=C(c1ccccc1N1CCOCC1)N1CCCC(n2cccn2)C1 (configuration not stated) | -5.13 | 2.7 | -10.8 | 3.15 | -1.98 | -0.802 | 3.06 | 12.4 | 5.42 | 13.6 | -3.66
O=C(Cc1ccc2c(c1)OCCO2)N1CCCC(n2ccnc2)C1 (configuration not stated) | -8.71 | 5.2 | -7.38 | -6.56 | 10.7 | -3.58 | 4.77 | 2.67 | 1.91 | 11.8 | -24.2
COCCOCC(=O)Nc1ccc(C)cc1F | -1.36 | 2.63 | 5.59 | -0.498 | 3.21 | 0 | 9.11 | -16.7 | 2.13 | 2.6 | 2.83
CCSc1cc(C(=O)NCCC(=O)Nc2ccccn2)ccn1 | -5.48 | 2.74 | -2.02 | 1.7 | 6.27 | 0.909 | 8.16 | 15.8 | 5.38 | 17.5 | -3.9
Cc1nn2c(N3CCC(O)CC3)cc(-c3ccccc3)nc2c1C | -3.77 | 5.48 | -0.844 | 1.98 | -3.57 | -3.99 | 11 | 16 | 5.21 | 13.6 | -5.15
Cc1nc(CN2CC3(CCN(c4ncc(F)cn4)C3)CC2=O)cs1 (configuration not stated) | -1.99 | 0 | 8.52 | 6.6 | -0.69 | 1.94 | 0.348 | 7.34 | 3.17 | 8.97 | -4.69
CCc1cnc(CN(C)C2CCN(CCS(C)(=O)=O)C2)o1 (configuration not stated) | -1.6 | -1.39 | -3.86 | -4.8 | -5.54 | 2.21 | 3.51 | -7.25 | 0 | 2.56 | 0.436
Cc1cc(-c2cnc(N3CCCC(C)C3)nc2-c2cccnc2C)on1 (configuration not stated) | -7.33 | 1.35 | 6.26 | -5.16 | -5.93 | -5.34 | 8.74 | 59.4 | -8.6 | -3.9 | -22.2
CSCc1cccc(S(=O)(=O)N2CCSCC2)c1 | -2.31 | -1.33 | 0.956 | 1.81 | -4.91 | -4.05 | 8.87 | 4.39 | -16.9 | -2.56 | -9.22
Cc1cc(C)nc(CCNC(=O)C(c2ccc(F)cc2)N(C)C)n1 (configuration not stated) | 6.75 | 11 | 8.61 | 2.2 | -9.13 | -31.9 | 3 | 48.8 | 1.04 | 6.17 | -6.29
